Screening data: PubChem, The Scripps Research Institute Molecular Screening Center
SMARCA2 activ: SMARCA2 function activation, primary screen; AID 652017; activation, % at 9.1 µM; MG213 cells, MMTV-luciferase reporter, dexamethasone, overnight; 370,000 compounds, 1% hits; in the data active means activation above about 7.8%;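 further: 0% = vehicle wells and 100% = reference activator wells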
DAX1 inh-1: blocks DAX1 repression of SF-1 activated StAR promoter. HEK293T StAR-luciferase reporter, SF-1/DAX-1 repression relief. inhibition, % at 6.8 µM. 370,000 compounds, 1.1% hits. AID 652010;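 active means inhibition above the mean over all tested compounds plus 3 SD, cut at about 3.6% in these data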;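 further: 0% = DAX-1 cells with DMSO and 100% = cells lacking DAX-1 with DMSO; higher inhibition means more luminescence from relief of DAX-1 repression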
DAX1 inh-2: inhibits human nuclear receptor DAX1. HEK293 Gal4-DAX1 luciferase reporter, luminescence. 340,000 compounds, 0.99% hits. inhibition, % at 6.75 µM. AID 504766. P51843;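 active means inhibition above the mean over all tested compounds plus 3 SD, cut at about 4.2% in these data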;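 further: 0% = DAX1-transfected cells with DMSO and 100% = empty-vector control cells with DMSO; inhibition shows as a rise in luminescence from relieved DAX1 repression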
Target sequence (P51843 207-470 limits assumed): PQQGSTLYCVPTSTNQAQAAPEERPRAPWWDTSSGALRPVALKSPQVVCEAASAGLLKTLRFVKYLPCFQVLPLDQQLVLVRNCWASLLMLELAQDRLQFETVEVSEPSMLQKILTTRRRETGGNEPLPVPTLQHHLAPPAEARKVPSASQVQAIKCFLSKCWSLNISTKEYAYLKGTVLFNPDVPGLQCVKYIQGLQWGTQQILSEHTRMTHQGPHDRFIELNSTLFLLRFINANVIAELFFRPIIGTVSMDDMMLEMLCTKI
ssDAF-12 act: activates DAF-12 receptor from parasite S. stercoralis | 370,000 compounds, 1% hits | AID 652126 | HEK293 ssDAF-12/GRIP1 lit1-tk-luc reporter, luminescence; % of 3 µM dafachronic acid response | activation, % at 6.8 µM;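 active means activation above the mean over all tested compounds plus 3 SD, cut at about 0.9% in these data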;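 further: 0% = DMSO-only wells and 100% = 3 µM delta7-dafachronic acid wells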
hgDAF-12 ag: agonists of H. glycines DAF-12 nuclear receptor; 370,000 compounds, 1.8% hits; activation, % at 6.8 µM; HEK293 GAL4-hgDAF12 UAS-luciferase reporter, agonist luminescence; normalized to butyrate control;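 active means activation above a cutoff set at the mean of all screened compounds plus 3 SD, cut at about 10% in these data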;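 further: 0% = DMSO wells and 100% = sodium butyrate wells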
hcDAF12 agonist: activates DAF-12 receptor from parasite H. contortus. 370,000 compounds, 1.4% hits. activation, % at 6.8 µM. AID 652067. HEK293 hcDAF-12 lit1-tk-luc reporter, luminescence; 0% DMSO, 100% Δ7-dafachronic acid;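 active means activation above the mean of all tested compounds plus 3 SD, cut at about 5.5% in these data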;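 further: 100% = response to 3 µM Δ7-dafachronic acid high control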
DAX1 conf: confirmation of human DAX1 (NR0B1) inhibitors | shares compounds with DAX1 inh-1 | HEK293T StAR-promoter luciferase reporter, SF-1/DAX-1 repression | inhibition, % at 6.8 µM | 2,400 compounds, 87% hits;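 active means inhibition above the average of every tested compound plus 3 SD, cut at about 3.8% in these data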;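 further: 0% = DAX-1 cells with DMSO and 100% = no DAX-1 control cells with DMSO; active compounds raise luminescence by relieving repression of the StAR reporter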
SF1 mutant ctr: nonselective inhibitor or artifact in SF-1 mutant DAX1 counter-screen. shares compounds with DAX1 inh-1. HEK293 StAR-luciferase, SF-1 AF2 mutant, luminescence. inhibition, % at 6.8 µM. 2,400 compounds, 78% hits. AID 652136;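 active means inhibition above the mean of all tested compounds plus 3 SD, cut at about 3% in these data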;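 further: 0% = DAX-1 transfected cells with DMSO and 100% = cells without DAX-1 with DMSO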
LXRb hcDAF ctr: LXR-beta agonism as hcDAF-12 counter-screen. shares compounds with hcDAF12 agonist. 3,400 tested, under 10 active. AID 743027. activation, % at 6.8 µM. HEK293 Gal4-LXR tk-luc reporter, luminescence, 24 h; normalized: DMSO 0%, positive control 100%;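 active means mean percent activation of the reporter above a cutoff set as the average over tested compounds plus their standard deviation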
Target sequence (P55055 whole entry, looked up, the tested form may be a part): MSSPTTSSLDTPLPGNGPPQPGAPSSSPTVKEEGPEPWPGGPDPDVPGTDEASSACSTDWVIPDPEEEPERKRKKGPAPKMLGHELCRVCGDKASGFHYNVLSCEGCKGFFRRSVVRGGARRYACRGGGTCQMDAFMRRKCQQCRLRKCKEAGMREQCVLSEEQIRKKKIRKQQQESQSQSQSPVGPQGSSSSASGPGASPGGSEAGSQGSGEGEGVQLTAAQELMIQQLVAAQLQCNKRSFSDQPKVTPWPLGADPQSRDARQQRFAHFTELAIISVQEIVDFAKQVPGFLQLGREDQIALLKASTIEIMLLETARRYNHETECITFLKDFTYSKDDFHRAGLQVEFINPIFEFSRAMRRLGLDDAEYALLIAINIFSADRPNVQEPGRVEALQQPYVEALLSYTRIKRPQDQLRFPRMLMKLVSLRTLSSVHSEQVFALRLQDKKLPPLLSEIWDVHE
hcDAF12 conf: confirmation of H. contortus DAF-12 agonists; 3,400 compounds, 61% hits; HEK293 hcDAF-12 lit1-tk-luc reporter, luminescence; % of Δ7-dafachronic acid response; shares compounds with hcDAF12 agonist; activation, % at 6.8 µM;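 active means mean activation across triplicate tests above the threshold derived from the earlier primary screen, cut at about 5.5% in these data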;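 further: 0% = DMSO only wells and 100% = 3 µM Δ7-dafachronic acid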
hgDAF12 ag: confirmation of H. glycines DAF-12 agonists; HEK293 GAL4-hgDAF12 luciferase reporter, agonist mode; percent of butyrate response; activation, % at 6.8 µM; shares compounds with hgDAF-12 ag; 3,300 compounds, 80% hits;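 active means mean activation over triplicate wells above the hit cutoff derived from the earlier primary screen, cut at about 11% in these data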;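 further: 0% = DMSO low control and 100% = 2 mM sodium butyrate high control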
LXR ag 2: counter-screen for DAF-12 agonists: agonists of human LXR-beta. shares compounds with hgDAF-12 ag. HEK293 Gal4-LXR luciferase reporter, 24 h. activation, % at 6.8 µM. 3,300 tested, under 10 active;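 active means mean activation of the triplicate above a set limit carried over from the primary screen, none filed active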
An asterisk follows results filed as active; nt = not tested or not shown. Most compounds without a hit are left out; they make up all but 4.8% or so of the library.

SMILES | SMARCA2 activ | DAX1 inh-1 | DAX1 inh-2 | ssDAF-12 act | hgDAF-12 ag | hcDAF12 agonist | DAX1 conf | SF1 mutant ctr | hgDAF12 ag | LXR ag 2 | others
CC(=O)Nc1ccc(N=Cc2c(O)c3ccccc3oc2=O)cc1 | 2 | 0 | 0 | -1 | -1 | 0 | nt | nt | nt | nt
c1csc(-c2cn3ccc4ccccc4c3n2)c1 | 4 | 4.8* | 2 | 2.5* | 17* | 14* | 8.3* | 5.4* | 18* | 1 | LXRb hcDAF ctr=1;hcDAF12 conf=15*
Cc1nc(Nc2nc3ccccc3o2)nc(C)c1C | 5 | 4.6* | 4 | 0 | 15* | 6.0* | 14* | 5.8* | 16* | 1
CCCCNC(=O)C1c2ccccc2OCC(=O)N1Cc1cccnc1 (centres undefined) | -3 | 2 | nt | -1 | -3 | -1 | nt | nt | nt | nt
CCCS(=O)(=O)NC(=O)C1(C)CCN(C(=O)c2c(C)noc2C)C1 (centres undefined) | -5 | 1 | nt | -1 | 1 | -2 | nt | nt | nt | nt
CC(C)C[C@@H](CN1CCCC1CN1C(=S)NC[C@@H]1Cc1ccc(O)cc1)N1C[C@H](Cc2ccc(O)cc2)N(CC2CCCCC2)C1=S (some centres undefined) | -7 | -1 | 0 | -1 | 0 | 0 | nt | nt | nt | nt
O=C(OCC(=O)N1CCN(c2ccccc2)CC1)c1ccccc1[N+](=O)[O-] | 6 | 6.2* | 3 | 0 | 15* | 4 | 9.4* | 3.6* | 10 | 1
CCN(C(=O)COc1ncnc2sccc12)c1ccccc1 | 4 | 1 | -1 | -1 | 3 | 0 | nt | nt | nt | nt
O=C(NC1CCCCC1)c1ccc(-c2ccccc2F)o1 | 6 | 8.7* | 1 | 2.0* | 20* | 10* | 18* | 6.2* | 19* | 1 | LXRb hcDAF ctr=1;hcDAF12 conf=6.1*
Cc1nn2cc(-c3ccccc3)nc2s1 | 1 | 5.7* | -1 | -1 | 14* | 4 | 10* | 7.5* | 15* | 1
Cc1ccc(NC(=O)CCC(=O)Nc2ccc(C)cc2)cc1 | -2 | 0 | 2 | -1 | -2 | -3 | nt | nt | nt | nt
O=C(Cc1ccsc1)Nc1ccc2c(c1)OCO2 | 1 | 1 | 0 | -1 | 3 | 3 | nt | nt | nt | nt
O=C(Nc1nc2ccc(Cl)cc2s1)c1cccc(N2C(=O)CCC2=O)c1 | 1 | 5.0* | 1 | 0 | 14* | 5 | 7.6* | 4.1* | 10 | 0
COc1ccc(NC(=O)N2CCCc3ccccc32)cc1 | 6 | 1 | 1 | -1 | 6 | 4 | nt | nt | nt | nt
Cc1nc2sc(-c3ccccc3)cc2c(=O)[nH]1 | 3 | 6.1* | -2 | 1 | 21* | 7.4* | 12* | 6.7* | 12* | 1 | LXRb hcDAF ctr=1;hcDAF12 conf=5.8*
Cc1nn(-c2ccccc2)c(Cl)c1/C=N/Nc1nc2ccccc2[nH]1 | 7.9* | 4.8* | 2 | 1.4* | 24* | 9.5* | 18* | 6.3* | 22* | 1 | LXRb hcDAF ctr=2;hcDAF12 conf=7.8*
Cc1ccc(C2=NS(=O)(=O)N(C)C(C(=O)N3CCOCC3)=C2)cc1 | 1 | 1 | 1 | -1 | 1 | 1 | nt | nt | nt | nt
COC(=O)C[C@H]1C[C@@H]2c3cc(NC(=O)NC4CCCC4)ccc3O[C@@H]2[C@@H](CO)O1 | 3 | 0 | 2 | -2 | 1 | 2 | nt | nt | nt | nt
COc1ccc(-c2cc(C(F)(F)F)n3nc(C(=O)Nc4c(C)n(C)n(-c5ccccc5)c4=O)cc3n2)cc1 | -4 | 0 | 0 | -1 | 1 | -1 | nt | nt | nt | nt
Cc1ccc(NC(=O)N2CCc3ccccc3C2)cc1C | 4 | 6.6* | 2 | -1 | 14* | 4 | 8.6* | 5.5* | 13* | 0
O=C(Nc1ccccc1)c1ccc(-c2ccccc2)s1 | 4 | 5.4* | 4 | 1 | 14* | 2 | 12* | 8.5* | 17* | 0
O=C(Nc1nc2cc3c(cc2s1)OCCO3)C1CCCCC1 | 0 | 15* | 1 | 1 | 13* | 4 | 12* | 4.4* | 15* | 1
Cc1ccccc1CNC(=O)Cc1ccccc1[N+](=O)[O-] | 2 | 2 | 1 | 1 | 5 | 4 | nt | nt | nt | nt
CC(C)Cc1ccc(/C=C/C(=O)N2CCOCC2)cc1 | 2 | 6.0* | 3 | 1.4* | 16* | 4 | 9.5* | 5.2* | 12* | 1
CC(=O)NC1CCCCN(Cc2cccc(F)c2)C1=O (centres undefined) | -1 | -1 | nt | -1 | -1 | 2 | nt | nt | nt | nt
SMILES | SMARCA2 activ | DAX1 inh-1 | DAX1 inh-2 | ssDAF-12 act | hgDAF-12 ag | hcDAF12 agonist | DAX1 conf | SF1 mutant ctr | hgDAF12 ag | LXR ag 2 | others
COc1ccc(C(=O)NC2CCCCCC2)cc1S(=O)(=O)N1CCCC1 | 0 | 0 | -1 | -1 | -4 | 0 | nt | nt | nt | nt
COc1ccc(NC(=O)N2CCc3ccccc32)cc1 | 1 | 5.1* | -1 | 1.0* | 16* | 9.1* | 15* | 5.8* | 18* | 1 | LXRb hcDAF ctr=1;hcDAF12 conf=7.4*
Cc1occc(=O)c1OCc1ccc(Cl)cc1Cl | 2 | 1 | 0 | -2 | -3 | -2 | nt | nt | nt | nt
CCC(CO)Nc1ncnc2c1cnn2-c1ccc(OC)cc1 (centres undefined) | 1 | 5.1* | 1 | 0 | 16* | 3 | 8.4* | 4.4* | 9 | 1
CC(=O)OC(C(=O)N1CCOCC1)c1c(F)cccc1F (centres undefined) | -3 | 0 | 1 | 0 | -1 | 0 | nt | nt | nt | nt
O=C(/C=C(\Nc1ccccc1)c1ccccc1)c1ccccc1 | 2 | 2 | nt | -1 | 1 | 1 | nt | nt | nt | nt
CC(=O)c1cccc(Nc2nc(-c3ccccc3)cs2)c1 | 5 | 9.7* | 1 | 1.0* | 21* | 9.8* | 11* | 7.0* | 19* | 1 | LXRb hcDAF ctr=2;hcDAF12 conf=5
Nc1c(-c2ccccc2)cnc2cc(-c3ccccc3)nn12 | 5 | 6.0* | 5.6* | 0.9* | 22* | 2 | 16* | 7.7* | 26* | 1
